High-throughput results (PubChem BioAssay)
Most compounds without a hit are left out; they make up all but 3.8% or so of the library.
Mdm2-MdmX inh = inhibitors of human Mdm2/MdmX interaction; O15151+Q00987; SaOS-2 split-luciferase Mdm2/MdmX complementation, luminescence; AID 485346; inhibition, % at 8 µM; 330,000 tested, 3% active;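 active means inhibition of at least 50% at 8 µM in the primary screen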
Jurkat NFkB inh = inhibitors of the PMA/ionomycin-induced NF-kB reporter in Jurkat cells | PMA/ionomycin-induced NF-kB luciferase reporter, luminescence | inhibition, % at 4 µM | 330,000 tested, 0.53% active; in the data active means inhibition above about 50%
Bfl-1 A1 inh = inhibitors of the anti-apoptotic protein A1, read as caspase activation | MEF A1-2A-BIM cells, Caspase-Glo 3/7 luminescence, 3 h; percent of clofoctol response, vehicle zero | AID 2462 | 330,000 tested, 0.066% active | caspase activation, % (no concentration beside the values);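 active means over half of replicate activation scores above 10%, or exactly half above 10 with the replicate mean above 10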
Beta cell apopt = blocks beta cell apoptosis; INS-1E cytokine-induced death, ATP luminescence, 48 h; percent of positive-control rescue, neutral wells zero; protection from apoptosis, % (concentration not given with the values); 300,000 tested, 0.8% active;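 active means Every replicate reaches about 75%, or at least half do and their mean reaches it too, limit read from the data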;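 further: 0% = cytokine-treated negative control wells and 100% = positive control rescue; higher means more ATP so stronger rescue from cytokine killing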
NTR1 ag = agonists of human neurotensin receptor NTR1 | P30989 | NTR1-U2OS beta-arrestin-GFP spot imaging, agonist mode | activation, % at 20 µM | 330,000 tested, 0.17% active | AID 493036;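 active means activation at or above 40% of the spot to cytoplasm intensity ratio, with at least 20 cells analyzed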;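 further: 0% = DMSO without peptide and 100% = 100 nM NTR1 peptide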
Target sequence (P30989 whole entry, looked up): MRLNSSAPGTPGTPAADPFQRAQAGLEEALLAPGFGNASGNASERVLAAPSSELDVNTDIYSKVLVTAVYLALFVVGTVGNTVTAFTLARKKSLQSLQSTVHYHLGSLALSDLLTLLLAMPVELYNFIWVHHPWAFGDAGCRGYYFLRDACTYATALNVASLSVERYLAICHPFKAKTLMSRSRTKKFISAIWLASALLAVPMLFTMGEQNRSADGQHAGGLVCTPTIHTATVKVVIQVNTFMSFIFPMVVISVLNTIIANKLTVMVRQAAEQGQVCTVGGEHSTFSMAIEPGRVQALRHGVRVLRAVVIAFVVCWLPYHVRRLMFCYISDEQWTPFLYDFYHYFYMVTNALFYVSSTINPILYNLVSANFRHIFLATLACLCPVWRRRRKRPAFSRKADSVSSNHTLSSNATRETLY
697 NFkB inh = lowers PMA/ionomycin-induced NF-kB signal in 697 B cells | 697 B-cell NF-kB luciferase reporter, 16 h | inhibition, % at 4 µM | 330,000 tested, 0.33% active | AID 435022; in the data active means inhibition above about 35%
Mdm2 MdmX conf = human Mdm2/MdmX binding inhibition, confirmed. luminescent assay. 10,000 tested, 55% active. AID 489028. inhibition, % at 8 µM. shares compounds with Mdm2-MdmX inh; in the data active means inhibition above about 40%
FLuc counter = full-length luciferase inhibition in Mdm2/MdmX counter-screen | shares compounds with Mdm2-MdmX inh | SaOS-2 full-length luciferase counterscreen, luminescence | inhibition, % at 8 µM | 6,200 tested, 77% active;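 active means mean inhibition at 8 µM reaching about 37%, which flags the compound as non-specific, limit read from the data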;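 further: p53-null SaOS-2 cells with luciferase driven by a doxycycline-inducible promoter; compound on cells about two nights before reading with doxycycline added after day one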
Numbers without * were called inactive.

C=C(CC1([C@@H](NP(=O)(c2ccccc2)c2ccccc2)[C@H]2C[C@@H]2CCCC)CC1)c1ccccc1 was read as Mdm2-MdmX inh 59*, Jurkat NFkB inh 0, Bfl-1 A1 inh 1, Beta cell apopt 38, NTR1 ag 10, 697 NFkB inh 16 and Mdm2 MdmX conf 23.
Screening CNC(=O)c1nnsc1S(=O)(=O)c1ccc(Cl)cc1 returned Mdm2-MdmX inh 96*, Jurkat NFkB inh 18, NTR1 ag -1, 697 NFkB inh 28, Mdm2 MdmX conf 100* and FLuc counter 51*.
`Cc1ccc(S(=O)(=O)N2CCC[C@H]2C(=O)NCc2ccccc2Cl)cc1` gave Mdm2-MdmX inh -3, Jurkat NFkB inh 12, Bfl-1 A1 inh -1, Beta cell apopt -5, NTR1 ag 0 and 697 NFkB inh 14.
For CC(Oc1cccc(Cl)c1)C(=O)Nc1nc(-c2ccccn2)cs1 (centres undefined) the results were Mdm2-MdmX inh 68*, Jurkat NFkB inh 19, Bfl-1 A1 inh 0, NTR1 ag 9, 697 NFkB inh -9, Mdm2 MdmX conf 77* and FLuc counter 44*.
Screening COC(=O)N/N=C/c1cn(CCOc2ccccc2OC)c2ccccc12 returned Mdm2-MdmX inh 21, Jurkat NFkB inh 4, Bfl-1 A1 inh -1, Beta cell apopt -4, NTR1 ag -1 and 697 NFkB inh 11.
COc1ccc(Nc2nc(N)nc(CCl)n2)cc1 was read as Mdm2-MdmX inh 87*, Jurkat NFkB inh 4, Bfl-1 A1 inh 0, Beta cell apopt 1, NTR1 ag 0, 697 NFkB inh -7, Mdm2 MdmX conf 87* and FLuc counter 52*.
`COc1cc2cc(-c3ccc(OC)c(OC)c3C)nc(N)c2cc1OC` gave Mdm2-MdmX inh 94*, Jurkat NFkB inh 47, Bfl-1 A1 inh 2, Beta cell apopt -11, NTR1 ag 5, 697 NFkB inh -13, Mdm2 MdmX conf 70* and FLuc counter 62*.
Screening CC1c2cc3c(cc2CCN1C(=O)c1ccc(Br)cc1)OCCCO3 (centres undefined) returned Mdm2-MdmX inh 70*, Jurkat NFkB inh 39, Bfl-1 A1 inh 1, Beta cell apopt 9, NTR1 ag 1, 697 NFkB inh -11, Mdm2 MdmX conf 46* and FLuc counter 47*.
For CCc1nnc(NS(=O)(=O)c2ccc(NC(=O)c3ccccc3OC)cc2)s1 the results were Mdm2-MdmX inh -2, Jurkat NFkB inh 21, Bfl-1 A1 inh 1, Beta cell apopt -3, NTR1 ag 1 and 697 NFkB inh 6.
Screening COCc1ccc(-c2c(-c3ccsc3)oc(=O)c3cc(OC)c(OC)cc23)cc1 returned Mdm2-MdmX inh 26, Jurkat NFkB inh -1, Bfl-1 A1 inh -3, Beta cell apopt -1, NTR1 ag 6 and 697 NFkB inh -51.
Screening CC(=O)c1c(C)[nH]c(C(=O)Nc2ccc(Cl)c(S(=O)(=O)N3CCOCC3)c2)c1C returned Mdm2-MdmX inh 59*, Jurkat NFkB inh 2, Bfl-1 A1 inh 0, Beta cell apopt -15, NTR1 ag 5, 697 NFkB inh 13 and Mdm2 MdmX conf 34.
Screening CCOC(=O)N1C(=O)[C@@](c2ccc(Cl)cc2)(C(C)C)N1C(=O)OCC returned Mdm2-MdmX inh 88*, Jurkat NFkB inh -3, Bfl-1 A1 inh 4, Beta cell apopt 22, NTR1 ag 21, 697 NFkB inh 1, Mdm2 MdmX conf 62* and FLuc counter 33.
Cc1cccc(OCCCC(=O)Nc2nc3ccccc3[nH]2)c1 was read as Mdm2-MdmX inh 76*, Jurkat NFkB inh -2, Bfl-1 A1 inh 0, Beta cell apopt 13, NTR1 ag -1, 697 NFkB inh -13, Mdm2 MdmX conf 74* and FLuc counter 65*.
`Cc1ccccc1CN1CCCOCCS1(=O)=O` gave Mdm2-MdmX inh -15, Jurkat NFkB inh 16, Bfl-1 A1 inh 1, Beta cell apopt -5, NTR1 ag 4 and 697 NFkB inh 8.
Screening CCN(c1ccccc1)S(=O)(=O)c1ccc(NC(=O)c2nc(S(C)(=O)=O)ncc2Cl)cc1 returned Mdm2-MdmX inh 99*, Jurkat NFkB inh 45, Bfl-1 A1 inh -2, Beta cell apopt 98*, NTR1 ag 0, 697 NFkB inh -97, Mdm2 MdmX conf 96* and FLuc counter 51*.
For CNC(=O)C1CN(C(=O)c2cccc(S(=O)(=O)N3c4ccccc4CC3C)c2)c2ccccc2O1 (centres undefined) the results were Mdm2-MdmX inh -18, Jurkat NFkB inh 3, Bfl-1 A1 inh 1, Beta cell apopt -8, NTR1 ag 3 and 697 NFkB inh 3.
Screening Cn1cnc(C(=O)N2CCc3ccccc3C2)c1C(=O)N1CCc2ccccc2C1 returned Mdm2-MdmX inh -29, Jurkat NFkB inh 0, Bfl-1 A1 inh 0, Beta cell apopt -4, NTR1 ag 1 and 697 NFkB inh 2.
Screening COc1cccc(CC(=O)OCC(=O)NNC(=O)c2ccc(Br)cc2)c1 returned Mdm2-MdmX inh -3, Jurkat NFkB inh 3, Bfl-1 A1 inh 0, Beta cell apopt -2, NTR1 ag 1 and 697 NFkB inh 9.
`CCOC(=O)N1CCN(C(=O)CCN2C(=O)/C(=C\c3cccc(OC)c3)SC2=S)CC1` gave Mdm2-MdmX inh 60*, Jurkat NFkB inh 21, Bfl-1 A1 inh 0, Beta cell apopt -26, NTR1 ag 1, 697 NFkB inh 11, Mdm2 MdmX conf 38 and FLuc counter 46*.
`COc1ccc2nc(NC(=O)CSc3nc(SC)ns3)sc2c1` gave Mdm2-MdmX inh 19, Jurkat NFkB inh -16, Bfl-1 A1 inh 0, Beta cell apopt -6, NTR1 ag -1 and 697 NFkB inh -37.
`O=C(Nc1nc2ccccc2n1CCOc1ccc(Cl)cc1)c1ccco1` gave Mdm2-MdmX inh 67*, Jurkat NFkB inh 7, Bfl-1 A1 inh 0, Beta cell apopt 48, NTR1 ag 7, 697 NFkB inh -14, Mdm2 MdmX conf 50* and FLuc counter 72*.
For CC(C)(C)OC(=O)N/N=C/c1cccn1-c1ccc([N+](=O)[O-])cc1 the results were Mdm2-MdmX inh -12, Jurkat NFkB inh -6, Bfl-1 A1 inh 1, Beta cell apopt 0, NTR1 ag 0 and 697 NFkB inh -4.
